High-throughput results (PubChem BioAssay)
Most compounds without a hit are left out; they make up all but 4% or so of the library.
Mtb bLac sens: beta-lactam sensitization of Mtb H37Rv, H37Rv | 0.27% of 330,000 active | inhibition, % at 25 µM | AID 434955, 2010 | M. tuberculosis H37Rv growth with meropenem, percent inhibition; call rule not given here;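 also: growth measured after seven days incubation then overnight dye step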
Rv3671c inh: Rv3671c serine protease inhibitors, primary screen, biochemical, fluorescence polarization, M. tuberculosis H37Rv; 0.048% of 320,000 active; AID 2606, 2010; inhibition, % at 5.96 µM; in the data active = inhibition above about 38%;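 also: extracellular domain of Rv3671c used as enzyme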
UGM FP inh: M. tuberculosis UGM enzyme inhibitors, primary screen, biochemical, fluorescence polarization, single point | AID 504406, 2011 | purified UGM, fluorescence polarization probe displacement | inhibition, % at 10 µM | 0.06% of 320,000 active | UDP-galactopyranose mutase (Mycobacterium tuberculosis (strain ATCC 25618 / H37Rv)), …; in the data active = inhibition above about 10%, passing the limit was not always enough; inconclusive = no clear call, values can overlap the other calls
GDH-TPI counter: GDH-TPI coupling enzyme inhibitors, primary screen, artefact control for M. tuberculosis FBA inhibitor project, biochemical, absorbance, full deck; GDH-TPI coupled enzyme counterscreen, NADH absorbance; inhibition, % at 4.8 µM; 1.2% of 360,000 active; AID 588335, 2011; in the data active = inhibition above about 30%
RecA intein inh: Mtb RecA intein splicing inhibitors, primary screen, biochemical, fluorescence, HTS | 0.75% of 290,000 active | inhibition, % (concentration not given with the values) | AID 2221, 2009 | cell-free RecA intein splicing; in the data active = inhibition above about 30%; inconclusive = no clear call, values can overlap the other calls
FBA Mtb inh: Mtb FBA enzyme inhibitors, primary screen, biochemical, fluorescence, strain H37Rv | 2.3% of 360,000 active | Fructose-bisphosphate aldolase (Mycobacterium tuberculosis (strain ATCC 25618 / H37Rv)), … | inhibition, % at 1 µM | purified M. tuberculosis FBA, fluorescence read-out | AID 588726, 2011; in the data active = inhibition above about 27%
Target sequence (P9WQA3 whole entry, looked up): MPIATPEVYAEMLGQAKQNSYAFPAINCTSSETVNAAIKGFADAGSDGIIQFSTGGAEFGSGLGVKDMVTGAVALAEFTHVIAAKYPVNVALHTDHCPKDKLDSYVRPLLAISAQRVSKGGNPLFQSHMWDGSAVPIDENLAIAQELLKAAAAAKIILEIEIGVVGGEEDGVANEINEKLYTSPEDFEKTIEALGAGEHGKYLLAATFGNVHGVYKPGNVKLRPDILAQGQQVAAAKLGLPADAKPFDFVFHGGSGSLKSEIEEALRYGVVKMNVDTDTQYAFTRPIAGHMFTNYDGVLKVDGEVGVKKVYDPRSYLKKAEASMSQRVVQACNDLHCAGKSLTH
Numbers stand for hits; i = inactive; ? = inconclusive; nt = no result shown; + = active, no number.

SMILES | Mtb bLac sens | Rv3671c inh | UGM FP inh | GDH-TPI counter | RecA intein inh | FBA Mtb inh
CCOc1ccc(N2CC(C(=O)NCCN3C(=O)S/C(=C\c4ccc(OC)c(OC)c4)C3=O)CC2=O)cc1 (centres undefined) | i | i | i | i | i | i
O=C(NCC1CCCO1)c1ccc2c(c1)C(=O)N(c1cccc([N+](=O)[O-])c1)C2=O (centres undefined) | i | i | i | i | i | i
COc1cc(OC)cc(C2C(C#N)=C(N)Oc3n[nH]c(-c4cccnc4)c32)c1 (centres undefined) | i | i | i | i | 49.8 | i
Cc1cc(N2CCOCC2)nc2ccc(NC(=O)C3CCC(C)CC3)cc12 (centres undefined) | i | i | i | i | i | i
O=C(COC(=O)c1cccc(Cl)c1)NC1CCS(=O)(=O)C1 (centres undefined) | i | i | nt | i | nt | i
Cc1cc(-c2ccc(/C=N/n3cnnc3)o2)ccc1Cl | i | i | i | 33 | i | i
COc1ccc(C=C2NC(=O)NC2=O)cc1O | nt | nt | nt | 43 | nt | i
O=[N+]([O-])c1ccccc1CN1CCN(S(=O)(=O)c2ccccc2)CC1 | i | i | i | i | i | i
COc1ccc(-c2cc(C(F)(F)F)n3nc(N)nc3n2)cc1 | i | i | i | i | i | +
CCN(CC)S(=O)(=O)c1ccc(N/N=C/c2cccnc2)nc1 | i | i | i | 73 | i | i
O=C1NCCCN1Cc1ccc(F)cc1Cl | nt | nt | nt | i | i | i
O=C(C[n+]1cccc2ccccc21)c1ccc([N+](=O)[O-])cc1 | i | i | i | i | i | i
COc1ccc(S(=O)(=O)Nc2ccc3ccccc3c2)cc1C | i | i | i | i | i | i
CCOC(=O)C1CCN(C(=O)CCC(=O)NCCc2ccc(Cl)cc2)CC1 | i | i | i | i | i | i
O=C(CCS(=O)(=O)c1ccccc1)Nc1ccc(-c2nc3ccccc3s2)cc1 | i | i | i | i | i | 31
CCOC(=O)c1ccccc1NS(=O)(=O)c1ccc(OCC)cc1 | i | i | i | i | i | i
COc1cc(/C=N/NC(=O)C(Cc2c[nH]c3ccccc23)NC(=O)OCc2ccccc2)cc([N+](=O)[O-])c1O (centres undefined) | i | i | i | 36 | i | i
CCOc1ccc(C(=O)Nc2cccc(-c3cc4ccccc4oc3=O)c2)cc1[N+](=O)[O-] | i | i | i | 32 | i | i
Cn1c(O)c(C=Nc2cccc(C(F)(F)F)c2)c(=O)n(C)c1=O | i | i | i | i | i | i
CC1(C(=O)Nc2ccccc2)Cc2c(-c3cccc(C(N)=O)c3)ccnc2O1 (centres undefined) | nt | nt | nt | i | nt | i
COc1cc(OC)nc(NC(=O)CSc2nc3ccccc3o2)n1 | i | i | i | i | nt | i
COc1cc(OC)cc(-c2c(C#Cc3ccsc3)c3cc(-c4cccc5[nH]cc(C=O)c45)ccc3n2C)c1 | i | i | i | 32.3 | nt | i
CCOC(=O)N1CCC2(CC1)C(C#N)=C(N)Oc1c2c(C)nn1-c1cccc(Cl)c1 | i | i | i | i | 62.7 | i
COc1ccc2c(C)c(CC(=O)N3C[C@H]4C[C@@H](C3)c3cccc(=O)n3C4)c(=O)oc2c1C | i | i | i | i | i | 134
CN1CC2(Cc3c1ccc1ccccc31)C(=O)OC(C)(C)OC2=O | ? | i | i | i | i | +
SMILES | Mtb bLac sens | Rv3671c inh | UGM FP inh | GDH-TPI counter | RecA intein inh | FBA Mtb inh
COc1cc(OC)cc(C(=O)NNC(=O)NC2CCCCC2)c1 | i | i | i | i | i | i
S=c1[nH]ccc2ccccc12 | nt | nt | nt | i | nt | i
COCc1cc(=O)n2[nH]c(C)nc2n1 | ? | i | i | i | i | i
CSc1nnc(-c2cccn(Cc3ccccc3)c2=O)o1 | i | i | i | i | i | 131
COc1cc(/C=C/c2[nH]c(=O)[nH]c(=O)c2[N+](=O)[O-])cc(OC)c1O | i | nt | i | 30.8 | i | i
O=C1NC(=O)C(=Cc2ccco2)S1 | nt | nt | nt | 38 | nt | i
COc1ccc(CCNC(=O)COc2cc(C)cc3oc(=O)cc(C)c23)cc1OC | i | i | i | i | i | i
CC(C)c1nnc(NC(=O)c2cc3ccccc3o2)s1 | i | i | i | i | i | i
CCCc1cc(=O)oc2c(C)c(OC(C)C(=O)NCCN3CCOCC3)ccc12 (centres undefined) | i | i | i | i | i | i
O=C(O)c1ccc(-c2ccc(/C=N/Nc3ccc([N+](=O)[O-])cc3)o2)cc1 | i | i | i | 52 | i | i
CCN(C(=O)CN1C(=O)S/C(=C\c2ccc(Cl)cc2)C1=O)C1CCS(=O)(=O)C1 (centres undefined) | i | i | i | 34 | i | i
Oc1[nH]c2ccccc2c1C=Nc1ccccc1 | i | i | i | 34 | i | i
CN(C)c1ccc(/C=N/n2c(COc3ccccc3)n[nH]c2=S)cc1 | i | i | nt | 34.6 | i | i
COc1cccc2c3c(c(C)nc12)CCN3c1ccccc1 | i | i | i | i | i | i
O=Cc1cn(CC(=O)Nc2ccc(F)cc2)c2ccccc12 | i | i | i | i | i | i
N=c1oc2c3c4c(cc2cc1C(=O)Nc1ccccc1)CCCN4CCC3 | i | i | i | i | i | i
O=S(=O)(Nc1cc(Sc2cccc3cccnc23)c(O)c2ccccc12)c1ccccc1 | nt | nt | nt | nt | i | nt
COC(=O)c1cc2c(=O)n3ccccc3nc2n(Cc2cccnc2)c1=N | i | i | i | nt | i | nt
CC(C)(C)c1nnc(NC(=O)CCn2cnc3ccccc3c2=O)s1 | i | i | i | i | i | i
O=C(CSc1nnc(NC(=O)c2ccco2)s1)NC1CCCC1 | i | i | i | 40.2 | i | i
CC1(C)CC2(C)OC(=N)C1(C#N)C2(C#N)C#N (centres undefined) | i | i | i | i | 45 | i
C=CCn1c(O)c(N=NC(=S)Nc2cccc(OC)c2)c2ccccc21 | i | i | i | 34.6 | i | i
CCCCn1nc2cc(C(=O)NCc3ccccc3OC)ccc2c1OCC | i | i | i | i | i | i
Cc1cc(C(=O)OCC(=O)N2CCN(c3ccccc3)CC2)c2ccccc2n1 | i | i | i | i | i | i
O=C1NC(=O)/C(=C/c2ccco2)N1 | i | i | i | 40 | nt | i
COc1ccc2oc(C(=O)OCc3nnc(-c4ccccc4)o3)c(C)c2c1 | i | i | i | i | i | i
CCCCc1cc(=O)oc2cc(C)cc(OC(C)C(=O)O)c12 (centres undefined) | i | i | i | i | i | 134
O=C(Oc1ccccc1/C=C\C(=O)c1cc2ccccc2o1)c1ccccc1 | i | i | i | i | i | i
COC(=O)c1[nH]c2cc(OC)ccc2c1NC(=O)CCN1CCCC(C)(C)C1 | i | i | i | i | i | i
